# An excerpt weighted towards active compounds, which were near 5.9% of everything screened.
# ALR inh = blocks human ALR sulfhydryl oxidase activity | P55789 | purified ALR, DTT oxidation, H2O2 HRP-luminol luminescence | inhibition, % (no concentration beside the values) | actives 3.8% (n = 290,000) | AID 485317;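 active means mean replicate inhibition above about 79%, with every replicate also reaching it, limit read from the data; inconclusive means only one of the two criteria met; inactive means mean below limit and not every replicate reaching it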
# rCAG binder = r(CAG) repeat RNA binding; TO-PRO-1 dye displacement fluorescence; inhibition, % at 3 µM; actives 1.3% (n = 370,000);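 active means inhibition above the plate cutoff, the mean of all test compounds on that plate plus 3 SD, cut at about 35% in these data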;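 further: 0% = DMSO alone and 100% = 100 µM mitoxantrone as full dye displacement; higher means more dye released from RNA so lower well fluorescence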
# ABHD5-PLIN5 inh = ABHD5-PLIN5 protein interaction inhibition; Q00G26+Q8WTS1; Split G. princeps luciferase complementation, luminescence, 4 h; inhibition, % at 4 µM; actives 0.78% (n = 360,000); AID 602281;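 active means inhibition above the mean inhibition across every tested compound plus 3 SD, cut at about 22% in these data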;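 further: 0% = DMSO only wells and the 100% control is not disclosed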
# Target sequence (Q00G26 whole entry, looked up): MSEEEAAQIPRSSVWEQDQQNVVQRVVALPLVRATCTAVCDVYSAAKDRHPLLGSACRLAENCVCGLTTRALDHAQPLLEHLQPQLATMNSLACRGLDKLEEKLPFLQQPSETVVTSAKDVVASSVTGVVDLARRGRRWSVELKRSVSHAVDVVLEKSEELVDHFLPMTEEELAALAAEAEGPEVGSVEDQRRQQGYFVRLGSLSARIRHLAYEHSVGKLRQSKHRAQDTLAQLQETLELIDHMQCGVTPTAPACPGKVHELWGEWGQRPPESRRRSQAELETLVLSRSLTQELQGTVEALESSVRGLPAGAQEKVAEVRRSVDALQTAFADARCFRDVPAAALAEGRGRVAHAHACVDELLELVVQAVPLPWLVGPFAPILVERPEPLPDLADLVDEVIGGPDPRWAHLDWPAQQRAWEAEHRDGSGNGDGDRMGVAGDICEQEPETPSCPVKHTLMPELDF
# Target sequence (Q8WTS1 whole entry, looked up): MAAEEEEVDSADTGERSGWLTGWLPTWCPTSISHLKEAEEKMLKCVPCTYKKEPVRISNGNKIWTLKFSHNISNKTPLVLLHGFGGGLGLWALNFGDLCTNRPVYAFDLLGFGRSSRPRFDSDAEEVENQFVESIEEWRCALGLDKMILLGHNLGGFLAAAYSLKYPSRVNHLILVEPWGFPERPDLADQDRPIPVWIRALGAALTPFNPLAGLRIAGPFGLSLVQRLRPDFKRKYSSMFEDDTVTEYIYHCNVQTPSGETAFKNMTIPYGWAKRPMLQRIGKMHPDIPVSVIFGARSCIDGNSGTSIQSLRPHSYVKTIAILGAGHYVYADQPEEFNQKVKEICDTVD
# PRMT1 inh = PRMT1 (human) inhibition, primary screen; Q99873; actives 1.3% (n = 370,000); recombinant PRMT1, activity-based probe fluorescence polarization; inhibition, % at 2.79 µM; AID 652257;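 active means inhibition above about 21% made by adding two undisclosed values, limit read from the data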
# Rtt109 Vps75 = blocks Candida albicans Rtt109/Vps75 acetyltransferase activity; Q5AAJ8; inhibition, % at 34.9 µM; purified Rtt109/Vps75, ThioGlo CoA-SH fluorescence, 4 h; actives 0.16% (n = 330,000); AID 540336;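 active means inhibition of at least 50% in every replicate; inconclusive means best replicate reaches 50% inhibition but some replicates fall short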
# LANA-H2A inh = blocks KSHV LANA binding to histone H2A/H2B; Q9QR71; cell-free LANA-H2A/H2B peptide, fluorescence polarization; inhibition, % (concentration not given with the values); actives 0.6% (n = 320,000); AID 2629; in the data active means inhibition mostly above about 10%, no sharp cut-off; inactive means mostly below about 6.7%
# * = called active by the depositor; u = inconclusive; x = no result shown; + = active, no number.
SMILES,ALR inh,rCAG binder,ABHD5-PLIN5 inh,PRMT1 inh,Rtt109 Vps75,LANA-H2A inh
CCCCCCCCN1C(=O)[C@@H](CC(=O)NCCC(C)C)C[C@@]2(C(=O)OC)C1=C[C@H](C1CCCC1)O[C@@H]2C,x,2,x,-1,x,x
N#CC1=C(N)OC2=C(CC/C2=C\c2ccccc2Cl)C1c1ccccc1Cl (stereo not given),-8,3,5,-2,6,-7
O=C(COc1ccccc1)N[C@@H]1c2ccccc2CC[C@H]1OCc1ccccc1,x,3,0,1,-2,x
CCOc1cc(/C=C/c2cc(C(=O)O)c3ccccc3n2)ccc1O,89*,-1,2,-3,9,0
Cc1cc(C(=O)CSc2nc3ccccc3c(=O)[nH]2)c(C)n1C,98*,7,-9,6,0,4
Brc1ccc(-c2nn3c(-c4ccccc4)nnc3s2)cc1,x,7,x,0,x,x
O=C(NC1CCCCC1)c1cccc(OCc2ccccc2)c1,1,-8,-8,-2,19,0
CCN(CC)c1ccc(NC(=O)C2CCCN(S(=O)(=O)c3cnc[nH]3)C2)c(C)c1 (stereo not given),101*,0,0,8,-7,2
O=C(OC12CCCN(C1)/C(=C/c1ccccc1)C2)c1ccc(F)cc1 (stereo not given),x,8,x,0,x,x
C/C(=N/NC(=O)c1ccccn1)c1ccc(O)cc1,99*,0,-1,-3,-5,4
COc1cc(/C=C/c2nc3ccccc3s2)cc(OC)c1O,95*,7,3,5,-7,-3
C=CCn1c(C)csc1=Nc1ccccc1C,99*,-6,-6,-2,-6,-1
Cc1nn(C)c(C(=O)Nc2cccc(Nc3ccccc3)c2)c1[N+](=O)[O-],98*,6,-3,-6,14,-4
CCOC(=O)Cc1csc(NC(=O)CSc2nnc(-c3ccncc3)n2Cc2ccco2)n1,97*,-6,4,-3,3,-1
CC(C)C[C@H](NC(=O)c1ccc(Cl)c(Cl)c1)C(=O)N1CCC[C@H]1C(=O)NCc1ccccc1,x,0,x,1,x,x
CC(=O)C1=CCC(c2ccco2)N(S(=O)(=O)c2ccc(C)cc2)C1 (stereo not given),x,1,-9,-3,x,x
CCN(C[C@H]1N[C@@](CC)(C(=O)OC)[C@H]2C(=O)N(C)C(=O)[C@@H]12)S(=O)(=O)c1ccccc1,x,1,8,-1,-5,x
CN(C(=O)CCN1C(=O)S/C(=C\c2ccccc2)C1=O)C1CCS(=O)(=O)C1 (stereo not given),19,0,-6,4,-23,18*
COc1ccc(C(=O)N2CCN(c3cccc(Cl)c3)CC2)cc1S(=O)(=O)NC1CC1,x,4,-12,24*,-8,x
CCN(CC)CCNC(=O)c1cc2c(-c3ccc(Cl)cc3)nn(C)c2s1,x,7,16,1,44,x
COc1ccc(C(=O)N/N=C(\Cc2ncc[nH]2)c2ccccc2)cc1,87*,3,7,-1,3,0
COCCN1Cc2cc(C(=O)OC)c3c(c2C1=O)c1ccccc1n3S(=O)(=O)c1ccc(C)cc1,x,17,x,-6,x,x
CC1(C(=O)Nc2ccc3c(c2)OCO3)CCN1C(=O)CCc1cccs1 (stereo not given),x,1,-1,-1,x,x
O=C(Cn1cc(C(F)(F)F)ccc1=O)N/N=C/c1ccc(O)cc1,99*,6,0,0,-1,-7
CC(=O)Nc1ccc(C=CC=Cc2cccc([N+](=O)[O-])c2)cc1,x,4,22*,6,7,x
SMILES,ALR inh,rCAG binder,ABHD5-PLIN5 inh,PRMT1 inh,Rtt109 Vps75,LANA-H2A inh
COc1cc(-c2cc(=O)c3c(O)c(OC)c(OC)cc3o2)cc(OC)c1O,77*,26,1,3,7,6
CCOC(=O)Cn1c(C)[n+](CC(=O)c2ccccc2)c2ccccc21,0,-1,4,9,55*,-9
CCOC(=O)c1c(C)[nH]c(N=Nc2ccc(C)cc2)c1C,-13,7,-2,1,0,-4
COC(=O)[C@]12C[C@H](CC(=O)NCc3cccc(C(F)(F)F)c3)C(=O)N(CCC3=CCCCC3)C1=C[C@H](C(C)(C)C)O[C@@H]2C,x,4,x,-6,x,x
CCN(CC)c1ccc(NC(=O)CN2C(=O)CSc3ncccc32)c(C)c1,97*,0,-3,-3,-5,0
COc1ccc(CCN2C(=NC(=O)CC(C)C)SC3CS(=O)(=O)CC32)cc1OC (stereo not given),-1,-7,-7,-1,2,22*
COc1ccc(CSc2nnc(SCC(=O)Nc3ccc(S(N)(=O)=O)cc3)s2)cc1,x,14,x,2,x,x
CCOc1c(Br)cc(CNc2ccc(N3CCN(C(C)=O)CC3)cc2)cc1OC,98*,-1,3,6,-7,3
Cc1cc(C)cc(NC(=O)N2CCN(Cc3nc4ccccc4c(=O)[nH]3)CC2)c1,x,0,x,0,x,x
Cc1ccnc(NC(=S)N2CCC(Nc3cccc(C(F)(F)F)c3)CC2)c1,x,x,x,10,x,x
CN(C)c1ccc(NC(=O)CSc2nc3c(c(=O)[nH]2)CCCC3)cc1,96*,x,-6,x,-2,1
CCOC(=O)N1CCN(c2ccc(Cl)cc2)CC1,41,0,-6,3,1,6
COC(=O)[C@@]1(Cc2ccc(OC)cc2)[C@H]2c3cc(C(=O)N4CCCC4)n(Cc4ccc(S(C)(=O)=O)cc4)c3C[C@H]2CN1C(=O)c1ccccc1,x,16,11,2,x,x
COC(=O)C(NC(=O)CCC(=O)N[C@@H](C(=O)OC)c1ccccc1)c1ccccc1 (stereo not given in full),4,-5,0,1,13,1
CC(=O)Nc1ccc2ccccc2c1[N+](=O)[O-],x,4,-4,1,0,x
Cc1ccc(C(=O)/C=C/c2ccco2)c(O)c1,98*,9,12,5,2,11
Cc1nc(NCc2ccccn2)c2c3c(sc2n1)CCCC3,11,0,0,0,4,-1
COC(=O)c1c(-c2ccc(OC)cc2)c2c(c3c4cc(F)ccc4n(S(=O)(=O)c4ccc(C)cc4)c13)C(=O)N(C)C2,x,15,x,3,x,x
COC(=O)[C@@H]1[C@H](O[Si](C)(C)C(C)(C)C)[C@H]2O[C@H]2C[C@H]1S(=O)(=O)c1ccccc1,x,x,x,10,x,x
COc1cc2c(cc1NC(=O)COC(=O)[C@@H](NC(=O)c1ccccc1)C(C)C)oc1ccccc12,-5,10,0,4,-3,25*
COc1ccc(Nc2nc(C(=O)N3CCc4ccccc4C3)cs2)cc1,39,3,-2,4,15,19*
Cc1ccccc1NC(=O)c1ccc2c(c1)N(C)CCS2,98*,1,-5,-3,-7,-2
CC(=NN1CCN(Cc2ccccc2Cl)CC1)c1ccc(O)cc1,x,1,x,-7,x,x
COc1ccccc1C=C1SC(=S)NC1=O,x,7,10,8,13,x
O=C1SC(SCc2ccccc2)=N/C1=C\c1ccc(C(=O)O)cc1,36,11,-5,12,10,0
